From PubChem BioAssay (EPA / NIEHS)
Activity calls are given as the source filed them. How the source made its calls: active means hit-call score of the fitted dose curve at least 0.9, where 1 is the maximum; inactive means score below 0.9. Peptide text beside a SMILES is read from it.

Experiment: ATG_AP_2_CIS: Attagene CIS-FACTORIAL HepG2 Assay for human Activator Protein 2 (AP-2) (AID 2282932)
Details: HepG2 AP-2 cis-reporter, Attagene transcription factor profiling; actives raise or lower the signal
Method: ATG_CIS is a cell-based, multiplexed-readout assay that uses HepG2, a human liver cell line, with measurements taken at 24 hours after chemical dosing in a 24-well plate.ATG_AP_2_CIS is one of 52 assay component(s) measured or calculated from the ATG_CIS assay. It is designed to make measurements of mRNA induction, a form of inducible reporter, as detected with fluorescence intensity signals by Reverse transcription polymerase chain reaction (RT-PCR) and Capillary electrophoresis technology.Data from the assay component ATG_AP_2_CIS was analyzed into 1 assay endpoint. This assay endpoint, ATG_AP_2_CIS, was analyzed with bidirectional fitting relative to DMSO as the negative control and baseline of activity. Using a type of inducible reporter, measures of mRNA for gain or loss-of-signal activity can be used to understand the reporter gene at the transcription factor-level as they relate to the gene TFAP2A and TFAP2B and TFAP2D. Furthermore, this assay endpoint can be referred to as a primary readout, because this assay has produced multiple assay endpoints where this one serves a reporter gene function. To generalize the intended target to other relatable targets, this assay endpoint is annotated to the dna binding intended target family, where the subfamily is basic helix-turn-helix leucine zipper.
Human liver HepG2 cells are transiently transfected with multiple reporter transcription units (MRTUs) in 6-well plates using FuGene 6 reagent (Roche; 3 ml FuGene/1 mg DNA). The MRTU constructs are regulated by a cis-regulating element (promoter). […] A major difference between the CIS and TRANS system is that in CIS activities of endogenous TFs are measured, whereas the TRANS assay evaluates changes in activities of exogenous, chimeric NR-Gal4 proteins. […] At the end of 24 hour incubation, total RNA was isolated using TriZol reagent (Invitrogen). The isolated RNA is then reverse-transcribed using oligo(dT) primer and Mo-MLV reverse transcriptase (Invitrogen) with DNAse I (Ambion) treatment for 30 min. The one-tenth of the produced cDNA was amplified by PCR using Taq DNA polymerase (Invitrogen) and two reporter sequence-specific primers. The PCR products were fluorescently labeled by primer extension with 6-arboxyfluorescein (6-FAM) 5'-labeled reporter sequence-specific primer (2 min at 95 C, 20 s at 68 C and 10 min at 72 C) and these products were digested with 5U of HpaI (New England Biolabs) for 2h at 37 C. The fragments were purified using Qiaquick PCR columns (Qiagen), analyzed on an ABI 3130xL genetic analyzer (Applied Biosystems) with peak positions identified by using a set of X-rhodamine (ROX)-labeled MapMarker1000 molecular weight standards (BioVentures). The raw capillary electrophoresis data was processed using Attagraph software (Attagene).

Row | SMILES | outcome
1 | CCCCc1ccc(Cl)cc1 | inactive
2 | CC(C)(CO)C(O)C(=O)NCCCO (stereo not given) | inactive
3 | COC(OC)(C(=O)c1ccccc1)c1ccccc1 | inactive
4 | CC1(C)CCC[C@]2(C)[C@H]3CC(=O)O[C@]3(C)CC[C@@H]12 | inactive
5 | CCOB(OCC)OCC | inactive
6 | O=C1CCCCC1C1CCCCC1 (stereo not given) | inactive
7 | CC1=CC=C(C(C)C)CC1 | inactive
8 | O=S(=O)(O)c1ccc(Nc2nc(Nc3ccc(C=Cc4ccc(Nc5nc(Nc6ccc(S(=O)(=O)O)cc6)nc(N(CCO)CCO)n5)cc4S(=O)(=O)O)c(S(=O)(=O)O)c3)nc(N(CCO)CCO)n2)cc1 | inactive
9 | CN1CCN(C)CC1 | inactive
10 | C=CC(=O)NCOCCCC | inactive
11 | C=CCOC(=O)c1ccc(C(=O)OCC=C)c(C(=O)OCC=C)c1 | inactive
12 | CC(C)c1cccc(C(C)C)c1N | inactive
13 | C1CNCCN1 | inactive
14 | CC(=O)c1ccccc1O | inactive
15 | CCCCCCO | inactive
16 | NC(=O)Nc1ccccc1 | inactive
17 | C[Si]1(C)O[Si](C)(C)O[Si](C)(C)O[Si](C)(C)O[Si](C)(C)O1 | inactive
18 | C=C(C)C(=O)OCC(O)COc1ccc(C(C)(C)c2ccc(OCC(O)COC(=O)C(=C)C)cc2)cc1 (stereo not given) | inactive
19 | CC(=O)c1ccc(S(=O)(=O)NC(=O)NC2CCCCC2)cc1 | inactive
20 | CCCCC(C=O)CC (stereo not given) | inactive

Row | SMILES | outcome
21 | Nc1nc(N)nc(-c2ccccc2)n1 | inactive
22 | CC(C)[N+](C)(CCOC(=O)C1c2ccccc2Oc2ccccc21)C(C)C | inactive
23 | O=C(O)/C=C/c1ccccc1 | inactive
24 | CC(=O)CCC=C(C)C | inactive
25 | CCC1COC(=O)O1 (stereo not given) | inactive
26 | Cc1ccc([N+](=O)[O-])cc1N | inactive
27 | CCC(C)(O)CCCC(C)C (stereo not given) | inactive
28 | C=CC(=O)OCCCCCCOC(=O)C=C | inactive
29 | COc1nccnc1CC(C)C | inactive
30 | COC(=O)[C@H](Cc1ccccc1)NC(=O)[C@@H](N)CC(=O)O (H-Asp-Phe-OMe) | inactive
31 | CCCCC1CCC(=O)O1 (stereo not given) | inactive
32 | C=C(C)C(=O)OCCOC(=O)C(=C)C | inactive
33 | O=C(O)CCC(=O)O | inactive
34 | C=CCCCCCCCCOC(C)=O | inactive
35 | CC1CC(=O)CC(C)(C)C1 (stereo not given) | inactive
36 | CCCCCCC=O | inactive
37 | O=C(OCc1ccccc1)c1ccc(O)cc1 | inactive
38 | O=C(Cl)c1c(Cl)c(Cl)c(C(=O)Cl)c(Cl)c1Cl | inactive
39 | CC(C)COC(=O)CC(C(=O)OCC(C)C)S(=O)(=O)O (stereo not given) | inactive
40 | CC(C)(c1ccccc1)c1ccc(Nc2ccc(C(C)(C)c3ccccc3)cc2)cc1 | inactive
